Source: paper PMC7862700, “An all-to-all approach to the identification of sequence-specific readers for epigenetic DNA modifications on cytosine”

target: T1, ERG (Homo sapiens, UniProt P11308 1-479); assay: DAPPL (digital affinity profiling via proximity ligation, sequencing); 10 mM Tris-HCl pH 7.5, 50 mM NaCl, 1 mM DTT, 4% glycerol, room temperature, 30 min; GST-TFs on glutathione beads, 16-mer random dsDNA library, 0.1% formaldehyde crosslink after washing; high values mean tight binding; settings: protein: recombinant; tags: N-terminal GST; dsDNA, one strand shown
T1 sequence: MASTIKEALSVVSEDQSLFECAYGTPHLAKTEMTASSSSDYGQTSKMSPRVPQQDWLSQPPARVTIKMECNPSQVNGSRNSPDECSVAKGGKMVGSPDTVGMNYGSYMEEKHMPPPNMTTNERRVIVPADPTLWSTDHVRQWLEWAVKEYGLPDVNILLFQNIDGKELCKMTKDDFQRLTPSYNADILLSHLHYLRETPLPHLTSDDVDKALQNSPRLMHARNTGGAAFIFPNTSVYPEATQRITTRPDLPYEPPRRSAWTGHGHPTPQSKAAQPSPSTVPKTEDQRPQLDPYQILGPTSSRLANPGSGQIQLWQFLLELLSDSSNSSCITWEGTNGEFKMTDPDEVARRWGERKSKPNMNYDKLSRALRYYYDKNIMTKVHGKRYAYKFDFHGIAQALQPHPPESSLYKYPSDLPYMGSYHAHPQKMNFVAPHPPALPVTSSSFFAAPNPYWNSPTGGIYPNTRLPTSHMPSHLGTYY
Summary of the method: (§1)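 GST fusions of human transcription factors were expressed in yeast and captured with glutathione beads. Once given DNA barcodes and pooled alongside a tag-only sample, they were incubated for 30 min at room temperature with 200 nmole of a random double-stranded 16-mer DNA library in Tris/NaCl/DTT/glycerol buffer, then washed, crosslinked (0.1% formaldehyde), proximity-ligated, PCR-amplified and sequenced on an Illumina NextSeq500. The binding signal of each hexamer is its read frequency for a factor divided by its frequency for the tag-only sample.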

Row | Sequence | binding signal
1 | AACGAC | 1.14 fold enrichment (6-mer frequency, TF over GST control)
2 | CGCCGA | 1.1 fold enrichment (6-mer frequency, TF over GST control)
3 | CGCCGC | 1.06 fold enrichment (6-mer frequency, TF over GST control)
4 | TAATGA | 1.02 fold enrichment (6-mer frequency, TF over GST control)
5 | CCGTAA | 1.14 fold enrichment (6-mer frequency, TF over GST control)
6 | ATTACT | 1.22 fold enrichment (6-mer frequency, TF over GST control)
7 | CTGGCC | 1.29 fold enrichment (6-mer frequency, TF over GST control)
8 | ATAGCA | 1.19 fold enrichment (6-mer frequency, TF over GST control)
9 | CCATTG | 1.19 fold enrichment (6-mer frequency, TF over GST control)
10 | TCTATA | 1.02 fold enrichment (6-mer frequency, TF over GST control)
11 | CTTACA | 1.21 fold enrichment (6-mer frequency, TF over GST control)
12 | AACGAA | 1.15 fold enrichment (6-mer frequency, TF over GST control)
13 | CCTCTG | 1.62 fold enrichment (6-mer frequency, TF over GST control)
14 | GAAAAA | 1.14 fold enrichment (6-mer frequency, TF over GST control)
15 | AGATGC | 1.11 fold enrichment (6-mer frequency, TF over GST control)
16 | TACTAA | 1.29 fold enrichment (6-mer frequency, TF over GST control)
17 | CTCCGT | 1.16 fold enrichment (6-mer frequency, TF over GST control)
18 | TGCGAC | 1.26 fold enrichment (6-mer frequency, TF over GST control)
19 | GAACTT | 1.58 fold enrichment (6-mer frequency, TF over GST control)
20 | ATCGCT | 1.01 fold enrichment (6-mer frequency, TF over GST control)

Row | Sequence | binding signal
21 | AAGTAG | 1.24 fold enrichment (6-mer frequency, TF over GST control)
22 | AACAGC | 1.13 fold enrichment (6-mer frequency, TF over GST control)
23 | TACTGC | 1.25 fold enrichment (6-mer frequency, TF over GST control)
24 | GCCGAT | 1.03 fold enrichment (6-mer frequency, TF over GST control)
25 | CCTCAA | 1.26 fold enrichment (6-mer frequency, TF over GST control)
26 | GCACTG | 1.07 fold enrichment (6-mer frequency, TF over GST control)
27 | TTTCGC | 1.02 fold enrichment (6-mer frequency, TF over GST control)
28 | ATCTAC | 1.2 fold enrichment (6-mer frequency, TF over GST control)
29 | CACTCT | 1.24 fold enrichment (6-mer frequency, TF over GST control)
30 | ATTATC | 1.32 fold enrichment (6-mer frequency, TF over GST control)
31 | GGCACT | 1.22 fold enrichment (6-mer frequency, TF over GST control)
32 | TCAACG | 1.08 fold enrichment (6-mer frequency, TF over GST control)
33 | TCCACT | 1.54 fold enrichment (6-mer frequency, TF over GST control)
34 | ACAATG | 1.14 fold enrichment (6-mer frequency, TF over GST control)
35 | AGTTTC | 1.3 fold enrichment (6-mer frequency, TF over GST control)
36 | AACAAG | 1.14 fold enrichment (6-mer frequency, TF over GST control)
37 | ACCTCC | 1.36 fold enrichment (6-mer frequency, TF over GST control)
38 | CGATAG | 1.16 fold enrichment (6-mer frequency, TF over GST control)
39 | AGTACT | 1.25 fold enrichment (6-mer frequency, TF over GST control)

target: ELF1 (Homo sapiens, UniProt P32519 1-619); assay: as above; settings: protein: recombinant; tags: N-terminal GST; dsDNA, one strand shown
Sequence (P32519 whole entry): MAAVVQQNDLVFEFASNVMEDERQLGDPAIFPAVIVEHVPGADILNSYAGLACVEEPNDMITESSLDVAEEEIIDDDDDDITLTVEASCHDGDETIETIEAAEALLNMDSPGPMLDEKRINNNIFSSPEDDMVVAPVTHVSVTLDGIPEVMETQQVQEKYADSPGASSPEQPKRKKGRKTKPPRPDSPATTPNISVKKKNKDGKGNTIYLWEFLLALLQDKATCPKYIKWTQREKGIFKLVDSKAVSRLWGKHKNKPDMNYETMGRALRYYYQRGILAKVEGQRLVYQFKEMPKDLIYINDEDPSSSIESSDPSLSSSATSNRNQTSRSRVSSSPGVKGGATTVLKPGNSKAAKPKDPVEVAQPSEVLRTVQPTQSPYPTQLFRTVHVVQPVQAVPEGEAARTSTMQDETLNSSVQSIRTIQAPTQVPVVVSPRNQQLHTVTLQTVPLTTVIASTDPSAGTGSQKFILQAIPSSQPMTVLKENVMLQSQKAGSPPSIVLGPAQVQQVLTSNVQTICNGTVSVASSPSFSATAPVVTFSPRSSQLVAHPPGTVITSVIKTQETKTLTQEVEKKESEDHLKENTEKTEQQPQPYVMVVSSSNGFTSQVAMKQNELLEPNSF
Summary of the method: as §1

Row | Sequence | binding signal
40 | AACGAC | 1.09 fold enrichment (6-mer frequency, TF over GST control)
41 | CGCCGA | 1.19 fold enrichment (6-mer frequency, TF over GST control)
42 | CGCCGC | 1.14 fold enrichment (6-mer frequency, TF over GST control)
43 | TAATGA | 1.1 fold enrichment (6-mer frequency, TF over GST control)
44 | CCGTAA | 1.09 fold enrichment (6-mer frequency, TF over GST control)
45 | ATTACT | 1.28 fold enrichment (6-mer frequency, TF over GST control)
46 | CTGGCC | 1.23 fold enrichment (6-mer frequency, TF over GST control)
47 | ATAGCA | 1.14 fold enrichment (6-mer frequency, TF over GST control)
48 | CCATTG | 1.15 fold enrichment (6-mer frequency, TF over GST control)
49 | TCTATA | 1.26 fold enrichment (6-mer frequency, TF over GST control)
50 | CTTACA | 1.24 fold enrichment (6-mer frequency, TF over GST control)
51 | AACGAA | 1.18 fold enrichment (6-mer frequency, TF over GST control)
52 | CCTCTG | 1.65 fold enrichment (6-mer frequency, TF over GST control)
53 | GAAAAA | 1.1 fold enrichment (6-mer frequency, TF over GST control)
54 | AGATGC | 1.04 fold enrichment (6-mer frequency, TF over GST control)
55 | TACTAA | 1.28 fold enrichment (6-mer frequency, TF over GST control)
56 | CTCCGT | 1.21 fold enrichment (6-mer frequency, TF over GST control)
57 | TGCGAC | 1.22 fold enrichment (6-mer frequency, TF over GST control)
58 | GAACTT | 1.7 fold enrichment (6-mer frequency, TF over GST control)
59 | ATCGCT | 1.04 fold enrichment (6-mer frequency, TF over GST control)

Row | Sequence | binding signal
60 | AAGTAG | 1.15 fold enrichment (6-mer frequency, TF over GST control)
61 | AACAGC | 1.12 fold enrichment (6-mer frequency, TF over GST control)
62 | TACTGC | 1.24 fold enrichment (6-mer frequency, TF over GST control)
63 | GCCGAT | 1.03 fold enrichment (6-mer frequency, TF over GST control)
64 | CCTCAA | 1.32 fold enrichment (6-mer frequency, TF over GST control)
65 | GCACTG | 1.1 fold enrichment (6-mer frequency, TF over GST control)
66 | TTTCGC | 1.13 fold enrichment (6-mer frequency, TF over GST control)
67 | ATCTAC | 1.34 fold enrichment (6-mer frequency, TF over GST control)
68 | CACTCT | 1.36 fold enrichment (6-mer frequency, TF over GST control)
69 | ATTATC | 1.29 fold enrichment (6-mer frequency, TF over GST control)
70 | GGCACT | 1.22 fold enrichment (6-mer frequency, TF over GST control)
71 | TCAACG | 1.14 fold enrichment (6-mer frequency, TF over GST control)
72 | TCCACT | 1.5 fold enrichment (6-mer frequency, TF over GST control)
73 | ACAATG | 1.15 fold enrichment (6-mer frequency, TF over GST control)
74 | AGTTTC | 1.27 fold enrichment (6-mer frequency, TF over GST control)
75 | AACAAG | 1.13 fold enrichment (6-mer frequency, TF over GST control)
76 | ACCTCC | 1.44 fold enrichment (6-mer frequency, TF over GST control)
77 | CGATAG | 1.15 fold enrichment (6-mer frequency, TF over GST control)
78 | AGTACT | 1.22 fold enrichment (6-mer frequency, TF over GST control)

target: T2, EHF (Homo sapiens, UniProt Q9NZC4 1-300); assay: as above; settings: protein: recombinant; tags: N-terminal GST; dsDNA, one strand shown
T2 sequence: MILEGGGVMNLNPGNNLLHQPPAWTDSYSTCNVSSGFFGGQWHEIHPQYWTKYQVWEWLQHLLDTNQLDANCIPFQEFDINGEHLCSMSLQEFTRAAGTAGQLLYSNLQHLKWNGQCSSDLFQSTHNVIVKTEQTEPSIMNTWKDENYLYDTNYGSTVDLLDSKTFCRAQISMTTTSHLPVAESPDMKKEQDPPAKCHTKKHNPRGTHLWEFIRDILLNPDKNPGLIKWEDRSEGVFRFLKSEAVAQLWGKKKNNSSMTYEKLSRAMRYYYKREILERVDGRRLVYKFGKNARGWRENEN
Summary of the method: as §1

Row | Sequence | binding signal
79 | AACGAC | 1.1 fold enrichment (6-mer frequency, TF over GST control)
80 | CGCCGA | 1.22 fold enrichment (6-mer frequency, TF over GST control)
81 | CGCCGC | 1.27 fold enrichment (6-mer frequency, TF over GST control)
82 | TAATGA | 1.2 fold enrichment (6-mer frequency, TF over GST control)
83 | CCGTAA | 1.17 fold enrichment (6-mer frequency, TF over GST control)
84 | ATTACT | 1.27 fold enrichment (6-mer frequency, TF over GST control)
85 | CTGGCC | 1.13 fold enrichment (6-mer frequency, TF over GST control)
86 | ATAGCA | 1.13 fold enrichment (6-mer frequency, TF over GST control)
87 | CCATTG | 1.19 fold enrichment (6-mer frequency, TF over GST control)
88 | TCTATA | 1.07 fold enrichment (6-mer frequency, TF over GST control)
89 | CTTACA | 1.33 fold enrichment (6-mer frequency, TF over GST control)
90 | AACGAA | 1.15 fold enrichment (6-mer frequency, TF over GST control)
91 | CCTCTG | 1.67 fold enrichment (6-mer frequency, TF over GST control)
92 | GAAAAA | 1.2 fold enrichment (6-mer frequency, TF over GST control)
93 | AGATGC | 1.08 fold enrichment (6-mer frequency, TF over GST control)
94 | TACTAA | 1.3 fold enrichment (6-mer frequency, TF over GST control)
95 | CTCCGT | 1.15 fold enrichment (6-mer frequency, TF over GST control)
96 | TGCGAC | 1.13 fold enrichment (6-mer frequency, TF over GST control)
97 | GAACTT | 1.59 fold enrichment (6-mer frequency, TF over GST control)
98 | ATCGCT | 1.08 fold enrichment (6-mer frequency, TF over GST control)

Row | Sequence | binding signal
99 | AAGTAG | 1.23 fold enrichment (6-mer frequency, TF over GST control)
100 | AACAGC | 1.16 fold enrichment (6-mer frequency, TF over GST control)
101 | TACTGC | 1.3 fold enrichment (6-mer frequency, TF over GST control)
102 | GCCGAT | 1.01 fold enrichment (6-mer frequency, TF over GST control)
103 | CCTCAA | 1.39 fold enrichment (6-mer frequency, TF over GST control)
104 | GCACTG | 1.12 fold enrichment (6-mer frequency, TF over GST control)
105 | TTTCGC | 1.2 fold enrichment (6-mer frequency, TF over GST control)
106 | ATCTAC | 1.25 fold enrichment (6-mer frequency, TF over GST control)
107 | CACTCT | 1.38 fold enrichment (6-mer frequency, TF over GST control)
108 | ATTATC | 1.28 fold enrichment (6-mer frequency, TF over GST control)
109 | GGCACT | 1.33 fold enrichment (6-mer frequency, TF over GST control)
110 | TCAACG | 1.06 fold enrichment (6-mer frequency, TF over GST control)
111 | TCCACT | 1.36 fold enrichment (6-mer frequency, TF over GST control)
112 | ACAATG | 1.09 fold enrichment (6-mer frequency, TF over GST control)
113 | AGTTTC | 1.34 fold enrichment (6-mer frequency, TF over GST control)
114 | AACAAG | 1.17 fold enrichment (6-mer frequency, TF over GST control)
115 | ACCTCC | 1.31 fold enrichment (6-mer frequency, TF over GST control)
116 | CGATAG | 1.05 fold enrichment (6-mer frequency, TF over GST control)
117 | AGTACT | 1.27 fold enrichment (6-mer frequency, TF over GST control)
